Data reported in PubChem BioAssay AID540256 (National Center for Advancing Translational Sciences (NCATS), 2011).
Several values for one entry are separate records, joined by “and”; a condition that tells them apart may be missing. Equal entries are not always repeated. About 3,700 (1.2%) of roughly 300,000 compounds were called active. Where a call stands in place of a potency, no number is given. Another 20% or so got no clear call; they are omitted. The call rests on the fitted dose curve; tested in HEK293 cells. Only a selection was taken, and actives are over-represented in it overall.

Assay: qHTS for Inhibitors of binding or entry into cells for Lassa Virus; further: nearly all actives have a fitted effect of over 50% in size
Settings: Lassa virus pseudotype entry inhibition, cell reporter; series mostly up to 37.9 µM
Potency means the concentration at half of the fitted maximal effect.

Row | SMILES | Potency
1 | Nc1c(-c2ccccc2)nnn1Cc1ccccc1 | inactive
2 | CC(C)(C)OC(=O)N/N=C/c1cn(-c2ccccc2)nc1-c1cccnc1 | inactive
3 | CC(Nc1nc(N2CCCC2)nc2ccccc12)c1ccccc1 (stereo unspecified) | 12.6 µM (active)
4 | CCOc1ccc(C(=O)Nc2cc(OC)ccc2OC)cc1 | inactive
5 | Nc1ccc(Oc2ccc(Cl)cc2)cc1 | inactive
6 | c1ccc2c(c1)OC1OC2Oc2ccccc21 | inactive
7 | CCOc1ccc(NC(=O)c2ncoc2-c2ccco2)cc1 | inactive
8 | CCN(c1ccccc1)S(=O)(=O)c1ccc(NC(=O)C(C)(C)C)cc1 | 14.6 µM (active)
9 | CCCOc1ccc(C(=O)CCC(=O)OC(C)C(=O)Nc2ccc(NC(C)=O)cc2)cc1 (stereo unspecified) | inactive
10 | C/C(=N\NC(=O)Cc1ccc(F)cc1)c1ccc(F)cc1 | inactive
11 | c1ccc(-c2cc3c(NCC4COc5ccccc5O4)ncnc3s2)cc1 (stereo unspecified) | 11.6 µM (active)
12 | O=C(CN1C(=O)NC2(CCCCC2)C1=O)NCCc1c[nH]c2ccccc12 | inactive
13 | CCOC(=O)C1(Cc2ccccc2C)CCCN(C(=O)c2ccc(COC)o2)C1 (stereo unspecified) | inactive
14 | COc1ccc(OC)c(Cc2nnc(CCC(=O)NC3CCCC3)o2)c1 | inactive
15 | Cc1ccc(C)c(OCCC(=O)OCC(=O)NC(=O)NCc2ccccc2)c1 | inactive
16 | Cc1ccc(/C=N/NC(=O)C2=NNC(c3ccccc3)(c3ccccc3)C2)c(O)c1 | 14.1 µM (active)
17 | COC(=O)Cc1c(-c2[nH]c3ccccc3c2CC(=O)OC)[nH]c2ccccc12 | inactive
18 | O=C(O)c1cnn2c(C(F)(F)F)cc(-c3ccccc3)nc12 | inactive
19 | CN(c1ccccc1)S(=O)(=O)c1cccc(NC(=O)Cc2c(F)cccc2Cl)c1 | 11.2 µM (active)
20 | Cc1cc(S(=O)(=O)Nc2ccc(C(=O)NCC(c3ccco3)N3CCCC3)cc2)ccc1F (stereo unspecified) | inactive
21 | CCOc1ccc(Br)cc1S(=O)(=O)Nc1ccc(S(=O)(=O)Nc2cc(C)on2)cc1 | inactive
22 | CCOc1ccc(N(Cc2ccccc2)C(=O)c2nc(SCC)ncc2Cl)cc1 | inactive

Row | SMILES | Potency
23 | O=C(NNc1nc(N2CCCC2)nc(N2CCCC2)n1)c1ccccc1 | inactive
24 | CC12C=C(C=Cc3ccc(F)cc3)C(C)(C1)C(c1ccc(F)cc1)CC2=O (stereo unspecified) | inactive
25 | O=C(c1ccccc1)C(Cn1cncn1)C(Sc1ccccc1)c1ccccc1 (stereo unspecified) | 22.4 µM (active)
26 | CCOc1ccc(NC(=O)CN(Cc2ccccc2)S(=O)(=O)c2ccc(Cl)cc2)cc1 | inactive
27 | O=C(Nc1ccc2c(c1)OCCO2)c1ccc(Cl)c(S(=O)(=O)N2CCCCC2)c1 | 20.6 µM (active)
28 | COc1ccc(OCCCC(=O)NCCc2ccccc2)cc1 | inactive
29 | COc1ccc(N2CCN(S(=O)(=O)c3cc4c5c(c3)C(C)C(=O)N5CCC4)CC2)cc1 (stereo unspecified) | inactive
30 | CCNC(=S)N1CCN(c2ncccn2)CC1 | inactive
31 | CC(C)(C)CC(C)(C)NCC(O)COCCOc1ccc(Br)cc1 (stereo unspecified) | 13 µM (active)
32 | COc1ccc(C(=O)C(C)OC(=O)c2cccc(S(=O)(=O)Nc3c(C)n(C)n(-c4ccccc4)c3=O)c2)cc1 (stereo unspecified) | inactive
33 | CC1CCN(C(=O)CCc2nnc3ccc(NCc4ccco4)nn23)CC1 | inactive
34 | CN(Cc1ccccc1)C(=O)CSc1nc2ccccc2[nH]1 | inactive
35 | Cc1c[n+]([O-])ccc1[N+](=O)[O-] | inactive
36 | CCN(CC)c1ccc(/C=N/Nc2nc(C)cc(=O)[nH]2)cc1 | inactive
37 | CCC(=O)c1cn(CCOc2ccccc2OC)c2ccccc12 | inactive
38 | CCCCOc1ccc(C(=O)NN2CCN(C)CC2)cc1 | inactive
39 | CC(C)Oc1ccc(NC(=O)c2cc3ccccc3o2)cc1 | inactive
40 | O=C1C2C3C=CC(C3)C2C(=O)N1c1ncc([N+](=O)[O-])s1 (stereo unspecified) | inactive
41 | Fc1ccc(-c2nc(Nc3cccc(Cl)c3)nc3c2COc2ccccc2-3)cc1 | inactive
42 | N#Cc1c(N)n(CCOC(=O)c2ccc(Cl)cc2)c2nc3ccccc3nc12 | inactive
43 | CCOc1ccc2oc(C(=O)N(CC)CC(=O)Nc3ccc(NC(C)=O)cc3)c(C)c2c1 | inactive
44 | O=C(NC1CC(=O)N(c2ccccc2)C1)c1ccco1 (stereo unspecified) | inactive

Row | SMILES | Potency
45 | CC(=O)Nc1cccc(/C(C)=N/NC(=O)c2ccccc2Cl)c1 | inactive
46 | COc1ccc(-c2cc(=O)oc3cc(OC(C)C(=O)Nc4ccc(CN5CCOCC5)cc4)ccc23)cc1 (stereo unspecified) | inactive
47 | CN(CC(=O)NCC(c1ccccc1)N1CCCC1)S(=O)(=O)c1ccc(Cl)cc1 (stereo unspecified) | inactive
48 | CCC(=O)c1ccc(OC(=O)/C=C/c2cc(OC)c(OC)c(OC)c2)cc1 | inactive
49 | CC(C)[C@H]1COCCS(=O)(=O)N1Cc1ccccc1-c1cccc2c1sc1ccccc12 | inactive
50 | CCOc1ccc(CNC(=O)CCc2c(C)nn(-c3ccc(N4CCCCC4)nn3)c2C)cc1 | inactive
51 | COc1ccc(CCNC(=O)C(Sc2ccccn2)c2ccccc2)cc1OC (stereo unspecified) | inactive
52 | CC(C)c1ccc(S(=O)(=O)N2CCN(C(=O)CN3C(=O)NC(C)(c4ccccc4)C3=O)CC2)cc1 (stereo unspecified) | inactive
53 | CNN/C(N=Cc1ccc([N+](=O)[O-])s1)=N\S(=O)(=O)c1cc(C)c(Cl)cc1SCc1ccccc1 | inactive
54 | COC(=O)Nc1nc2ccc(Sc3ccccc3)cc2[nH]1 | inactive
55 | Cc1cc(C)c2nc(SCCC#N)nc(C)c2c1 | inactive
56 | Cc1cc(Cl)nc(NC(=O)Nc2cccc(Cl)c2)n1 | inactive
57 | COC(=O)c1sccc1NC(=O)CC1C(=O)NCCN1C(=O)Nc1ccc(F)cc1F (stereo unspecified) | inactive
58 | O=C(COc1ccc(S(=O)(=O)N2CCOCC2)cc1Cl)N1CCOCC1 | inactive
59 | COc1cccc2sc(NNC(=O)c3nc4ccccc4s3)nc12 | inactive
60 | Cc1ccc(S(=O)(=O)n2oc(=O)c(C3CCCCC3)c2N)cc1 | inactive
61 | CCOc1ccc(S(=O)(=O)Nc2ccc(OC)nc2)cc1 | inactive
62 | O=C(Nc1ccc(O)cc1)c1ccc(NC(=O)c2ccco2)cc1 | inactive
63 | CCOc1ccc(NS(=O)(=O)c2ccc(C(=O)NC3CCN(Cc4ccccc4)CC3)cc2)cc1 | inactive
64 | COc1ccc(C2NCCCC2c2ccccc2)cc1 (stereo unspecified) | inactive
65 | CC(C)CC(=O)c1c[nH]c(C(=O)NCc2ccccc2)c1 | 7.94 µM (active)
66 | Cc1cccc(C=CC(=O)c2ccc(Cl)cc2)c1 | inactive

Row | SMILES | Potency
67 | CC(/C=C/c1ccccc1)=N\NC(=O)C1CC1(C)c1ccccc1 (stereo unspecified) | 1.03 µM (active)
68 | CCOC(=O)CCC(NC(=O)c1ccc(CNc2nc3cc(C(F)(F)F)ccc3nc2C(=O)OCC)cc1)C(=O)OCC (stereo unspecified) | inactive
69 | C=CCNC(=O)c1ccc(C)c(Br)c1 | inactive
70 | Cc1cc(C)c(C=NNc2nc3c([nH]2)c(=O)n(C)c(=O)n3C)c(C)c1 | inactive
71 | CC[C@H]1CN2CCc3cc(OC)c(OC)cc3[C@@H]2C[C@@H]1C[C@H]1NCCc2cc(OC)c(OC)cc21 | 580 nM (active) and 184 nM (active)
72 | CC(=O)/C(=N\Nc1ccc(Cl)cc1Cl)Sc1cccc2cccnc12 | 11.2 µM (active)
73 | O=C(CSC(=S)N1CCOCC1)c1ccccc1 | 14.6 µM (active)
74 | COc1ccc(/C=C(\NC(=O)c2ccc(OCC(C)C)cc2)C(=O)OCc2ccco2)cc1 | 12.6 µM (active)
75 | CCN(c1ccccc1)S(=O)(=O)c1ccc(C(=O)Nc2nccs2)cc1 | inactive
76 | CC(=NNC(=O)c1ccncc1)c1ccc(Cl)c(Cl)c1 | inactive
77 | CCOC(=O)N1CCN(C(=O)COc2ccc3oc4c(c3c2)CCCC4)CC1 | 10 µM (active)
78 | Cc1ccc(C(=O)NC(C)c2ccccc2)cc1Br (stereo unspecified) | 11.6 µM (active)
79 | COC(=O)c1sc(N2CCN(Cc3ccccc3)CC2)nc1N | inactive
80 | CCOc1ccc(CN2CCNC(=O)C2CC(=O)NCCCC2CCCC2)cc1 (stereo unspecified) | inactive
81 | Cc1c(C)c(C)c(S(=O)(=O)N2CCC3(CC2)OCCO3)c(C)c1C | inactive
82 | COc1cc2c(cc1OC)C(Cc1cc(OC)c(OC)cc1[N+](=O)[O-])=NCC2 | inactive
83 | CCOc1ccc(C(=O)Nc2ccc3nc4c(c(Nc5ccccc5OC)c3c2)CCCC4)cc1 | 11.2 µM (active)
84 | Cc1ccc2nc(CNC(=O)c3ccccc3)[nH]c2c1 | inactive
85 | CCOc1ccc(N/C=C/C(=O)c2ccccc2)cc1 | 7.08 µM (active)
86 | N#C/C(=C/c1ccc(N2CCCCC2)o1)C(=O)NCCc1c[nH]c2ccccc12 | 7.08 µM (active)
87 | O=C(CSC(=S)N1CCOCC1)c1cc(Br)cc(Br)c1O | inactive
88 | CC1CCN(C2=NC(=O)/C(=C/c3ccc(O)cc3)S2)CC1 | inactive

Row | SMILES | Potency
89 | NC1=NOC(=O)C1C1CCCCC1 (stereo unspecified) | inactive
90 | COC(=O)c1cnn(-c2ccc(C(=O)Nc3ccc(OC(F)(F)F)cc3)cc2)c1N | inactive
91 | O=C(O)c1ccc(NN=CC2=C(N3CCOCC3)/C(=C/c3ccccc3)CC2)cc1 | inactive
92 | c1ccc2c(c1)OCC(CNc1ncnc3nc[nH]c13)O2 (stereo unspecified) | inactive
93 | Nc1cccnc1Sc1ccccc1 | inactive
94 | COc1ccc2nc(Nc3nc(-c4ccncc4)cs3)sc2c1 | inactive
95 | CCOc1ccc(NC(=O)CSc2nncn2C)cc1 | inactive
96 | NS(=O)(=O)c1ccc(CCNc2nc(C(F)(F)F)nc3ccccc23)cc1 | inactive
97 | CCCCOc1ccc(C(=O)NCc2ccncc2)cc1 | inactive
98 | COc1ccc(C(=O)O/N=C(\N)Cc2ccc(Cl)cc2Cl)cc1OC | 20 µM (active)
99 | O=C(c1cc(COc2cccc(C(F)(F)F)c2)on1)N1CCSCC1 | inactive
100 | O=C(NCCc1ccc(Cl)cc1)c1ccc2c(c1)N(Cc1ccc(F)cc1)C(=O)CS2 | inactive
101 | COC(=O)CNC(=O)c1ccc(OC2CCN(C(=O)C3CC3)CC2)cc1 | inactive
102 | CC(Nc1nc(C(F)(F)F)nc2ccccc12)c1cccs1 (stereo unspecified) | inactive
103 | COc1ccc(Cc2nc3ccc(C(=O)NCC4CCOCC4)cc3o2)cc1OC | inactive
104 | COc1cc(/C=C/c2ccc(/C=C/c3cc(OC)c(OC)c(OC)c3)cc2)cc(OC)c1OC | 11.2 µM (active)
105 | O=S(=O)(Nc1ccc2ccccc2c1)N1CCCCC1 | inactive
106 | CC(=NNC(=O)c1ccc2nc[nH]c2c1)c1ccc(Br)cc1 | inactive
